The text below walks through data of ChEMBL document CHEMBL3988442, “University of Dundee, Small-Polar-MMV Screening Library” (2021).

For some of these results: Potency and affinity values are given separately.

Parameters in all cases: scale not given: direction of the effect not stated beside the values
Assay [1] deals with Protein translocase subunit SecA (Escherichia coli (strain K12)) (UniProt P10408). Kind of assay: Assay to Identify E. coli SecA ATPase Inhibitors. In kind it is functional. The settings on record: 30 µM.
The target of assay [2] is T1, Ubiquitin-activating enzyme e1, putative (Leishmania donovani (strain BPK282A1)) (UniProt E9BSI1).
T1 sequence (whole entry): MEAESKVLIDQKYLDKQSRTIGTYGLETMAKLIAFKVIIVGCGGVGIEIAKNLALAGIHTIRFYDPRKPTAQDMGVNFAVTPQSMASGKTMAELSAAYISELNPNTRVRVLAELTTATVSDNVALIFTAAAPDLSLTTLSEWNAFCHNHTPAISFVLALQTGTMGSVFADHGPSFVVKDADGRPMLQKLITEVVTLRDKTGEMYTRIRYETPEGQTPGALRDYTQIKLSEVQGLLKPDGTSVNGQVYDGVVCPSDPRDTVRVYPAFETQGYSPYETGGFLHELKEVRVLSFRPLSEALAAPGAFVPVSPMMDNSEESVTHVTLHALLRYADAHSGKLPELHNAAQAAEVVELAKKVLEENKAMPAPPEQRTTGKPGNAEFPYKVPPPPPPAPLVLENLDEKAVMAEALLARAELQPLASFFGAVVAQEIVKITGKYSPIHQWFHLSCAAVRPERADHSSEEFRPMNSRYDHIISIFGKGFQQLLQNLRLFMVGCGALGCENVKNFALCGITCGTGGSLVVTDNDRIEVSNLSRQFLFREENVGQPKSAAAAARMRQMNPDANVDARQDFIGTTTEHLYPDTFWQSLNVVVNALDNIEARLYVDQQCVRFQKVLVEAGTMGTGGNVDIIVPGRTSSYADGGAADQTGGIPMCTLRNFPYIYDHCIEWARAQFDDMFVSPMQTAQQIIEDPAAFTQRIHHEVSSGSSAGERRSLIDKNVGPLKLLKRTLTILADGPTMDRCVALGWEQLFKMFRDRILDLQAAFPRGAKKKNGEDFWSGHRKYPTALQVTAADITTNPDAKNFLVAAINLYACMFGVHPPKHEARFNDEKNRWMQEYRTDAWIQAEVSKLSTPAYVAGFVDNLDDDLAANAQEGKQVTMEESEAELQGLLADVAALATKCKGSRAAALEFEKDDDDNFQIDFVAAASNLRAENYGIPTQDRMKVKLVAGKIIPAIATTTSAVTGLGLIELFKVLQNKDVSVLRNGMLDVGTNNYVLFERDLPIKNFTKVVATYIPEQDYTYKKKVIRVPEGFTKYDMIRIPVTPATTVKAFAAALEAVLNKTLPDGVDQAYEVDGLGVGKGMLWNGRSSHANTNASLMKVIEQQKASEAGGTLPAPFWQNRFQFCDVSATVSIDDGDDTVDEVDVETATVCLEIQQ
Kind of assay: Leishmania donovani Ubiquitin Activating Enzyme (LdE1). Format: functional. The settings on record: 30 µM.

The target in assay [3] is AMP-activated protein kinase, AMPK (Homo sapiens) (UniProt P54646+O43741+P54619+Q9UGJ0+Q9Y478+Q13131+Q9UGI9). Kind of assay: AMP-dependent Kinase enzyme assay. An in vitro enzyme assay that detects ADP turnover that is directly proportional to AMPK activity. This uses naive AMPK that is activated during the assay with MK-8722. In kind it is functional. The settings on record: 30 µM.

Assay [4] deals with Sialic acid-binding Ig-like lectin 9 (Homo sapiens) (UniProt Q9Y336). The assay is described as follows: Hs-Siglec9 ALPHAscreen SOP 20170721. The settings on record: 10 µM. For orientation: Bead proximity is the source of the signal in Alpha formats.
Another assay deals with Trypanosoma cruzi. Kind of assay: Trypanosoma cruzi phosphomannomutase and mannose-1-phosphate guanylyltransferase assay. In kind it is functional. The settings on record: 10 µM.
Assay [5] concerns the target T2, Arginase-2, mitochondrial (Homo sapiens) (UniProt P78540).
T2 sequence (whole entry): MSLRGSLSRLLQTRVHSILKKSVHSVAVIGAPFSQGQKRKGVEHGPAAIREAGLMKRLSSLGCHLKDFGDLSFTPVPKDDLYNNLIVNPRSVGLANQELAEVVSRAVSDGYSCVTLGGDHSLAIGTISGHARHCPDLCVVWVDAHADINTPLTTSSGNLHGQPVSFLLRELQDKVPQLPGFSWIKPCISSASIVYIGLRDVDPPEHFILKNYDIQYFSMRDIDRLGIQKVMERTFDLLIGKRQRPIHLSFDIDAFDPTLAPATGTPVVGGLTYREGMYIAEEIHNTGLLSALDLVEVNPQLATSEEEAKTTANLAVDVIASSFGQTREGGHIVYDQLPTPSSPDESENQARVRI
The assay is described as follows: in vitro enzyme assay to detect the production of urea directly proportional to the activity of Arginase II. Note: in the data most compounds retested in dose-response had high values. Format: functional. The settings on record: 33.3 µM.

Assay [6] concerns the target T3, Proteasome subunit beta (Trypanosoma cruzi) (UniProt O96673).
T3 sequence (whole entry): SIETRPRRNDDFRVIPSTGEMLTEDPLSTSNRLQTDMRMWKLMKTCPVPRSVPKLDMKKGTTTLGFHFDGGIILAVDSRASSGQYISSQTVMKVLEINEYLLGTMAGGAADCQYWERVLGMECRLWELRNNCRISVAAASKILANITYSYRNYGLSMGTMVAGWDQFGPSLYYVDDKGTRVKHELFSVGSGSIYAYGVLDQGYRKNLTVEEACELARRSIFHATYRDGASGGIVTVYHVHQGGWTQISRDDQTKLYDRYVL
Kind of assay: Trypanosoma cruzi proteasome chymotrypsin-like activity (TcProtChymo) assay. Note: in the data most compounds retested in dose-response had high values. Format: functional. The settings on record: 9.37 µM.

The species named for another assay is Homo sapiens. Kind of assay: To identify inhibition of the IFN signalling (Jak-Stat) pathway via expression of an eGFP reporter gene under the control of an IFN-stimulated response element (ISRE) containing MxA promoter. Format: functional. The settings on record: 30 µM. (In a reporter assay the amount or activity of a reporter protein is the signal.)
The target of assay [7] is T4, Tyrosyl-tRNA synthetase, putative (Trypanosoma cruzi (strain CL Brener)) (UniProt Q4DSP6).
T4 sequence (whole entry): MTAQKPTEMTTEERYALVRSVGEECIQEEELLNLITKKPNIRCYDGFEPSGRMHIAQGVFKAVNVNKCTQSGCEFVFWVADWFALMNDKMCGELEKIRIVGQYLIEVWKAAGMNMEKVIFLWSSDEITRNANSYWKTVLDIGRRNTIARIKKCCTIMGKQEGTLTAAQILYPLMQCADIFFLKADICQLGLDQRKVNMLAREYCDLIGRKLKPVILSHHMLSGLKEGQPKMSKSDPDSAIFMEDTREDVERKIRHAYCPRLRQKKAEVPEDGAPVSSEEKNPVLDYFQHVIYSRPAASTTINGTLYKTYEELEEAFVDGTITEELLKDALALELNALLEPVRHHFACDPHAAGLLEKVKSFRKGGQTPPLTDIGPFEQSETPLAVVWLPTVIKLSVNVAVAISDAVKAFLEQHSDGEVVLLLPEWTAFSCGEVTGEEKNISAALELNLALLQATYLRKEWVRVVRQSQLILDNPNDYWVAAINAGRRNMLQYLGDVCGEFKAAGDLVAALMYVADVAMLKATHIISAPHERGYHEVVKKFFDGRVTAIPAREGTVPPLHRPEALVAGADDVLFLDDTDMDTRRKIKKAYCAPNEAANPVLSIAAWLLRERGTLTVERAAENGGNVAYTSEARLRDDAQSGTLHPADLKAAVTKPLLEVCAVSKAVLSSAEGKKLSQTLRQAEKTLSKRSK
The assay is described as follows: Trypanosoma cruzi tyrosyl tRNA synthetase (TcYRS) _High Tyrosine SOP. Note: in the data most compounds retested in dose-response had high values. Format: functional. The settings on record: 30 µM.

Assay [8] deals with T4, Tyrosyl-tRNA synthetase, putative (Trypanosoma cruzi (strain CL Brener)). The assay is described as follows: Trypanosoma cruzi tyrosyl tRNA synthetase (TcYRS) SOP. Format: functional. The settings on record: 30 µM.
For assay [9], the target named is Chromo domain-containing protein 1 (Saccharomyces cerevisiae (strain ATCC 204508 / S288c) (Baker's yeast)) (UniProt P32657). Kind of assay: ScCHD-1 Enzyme Inhibition Assay. Note: in the data most compounds retested in dose-response had high values. In kind it is functional. The settings on record: 30 µM.
Chromo domain-containing protein 1 (Saccharomyces cerevisiae (strain ATCC 204508 / S288c) (Baker's yeast)), sequence (P32657 whole entry, the tested form may be a part): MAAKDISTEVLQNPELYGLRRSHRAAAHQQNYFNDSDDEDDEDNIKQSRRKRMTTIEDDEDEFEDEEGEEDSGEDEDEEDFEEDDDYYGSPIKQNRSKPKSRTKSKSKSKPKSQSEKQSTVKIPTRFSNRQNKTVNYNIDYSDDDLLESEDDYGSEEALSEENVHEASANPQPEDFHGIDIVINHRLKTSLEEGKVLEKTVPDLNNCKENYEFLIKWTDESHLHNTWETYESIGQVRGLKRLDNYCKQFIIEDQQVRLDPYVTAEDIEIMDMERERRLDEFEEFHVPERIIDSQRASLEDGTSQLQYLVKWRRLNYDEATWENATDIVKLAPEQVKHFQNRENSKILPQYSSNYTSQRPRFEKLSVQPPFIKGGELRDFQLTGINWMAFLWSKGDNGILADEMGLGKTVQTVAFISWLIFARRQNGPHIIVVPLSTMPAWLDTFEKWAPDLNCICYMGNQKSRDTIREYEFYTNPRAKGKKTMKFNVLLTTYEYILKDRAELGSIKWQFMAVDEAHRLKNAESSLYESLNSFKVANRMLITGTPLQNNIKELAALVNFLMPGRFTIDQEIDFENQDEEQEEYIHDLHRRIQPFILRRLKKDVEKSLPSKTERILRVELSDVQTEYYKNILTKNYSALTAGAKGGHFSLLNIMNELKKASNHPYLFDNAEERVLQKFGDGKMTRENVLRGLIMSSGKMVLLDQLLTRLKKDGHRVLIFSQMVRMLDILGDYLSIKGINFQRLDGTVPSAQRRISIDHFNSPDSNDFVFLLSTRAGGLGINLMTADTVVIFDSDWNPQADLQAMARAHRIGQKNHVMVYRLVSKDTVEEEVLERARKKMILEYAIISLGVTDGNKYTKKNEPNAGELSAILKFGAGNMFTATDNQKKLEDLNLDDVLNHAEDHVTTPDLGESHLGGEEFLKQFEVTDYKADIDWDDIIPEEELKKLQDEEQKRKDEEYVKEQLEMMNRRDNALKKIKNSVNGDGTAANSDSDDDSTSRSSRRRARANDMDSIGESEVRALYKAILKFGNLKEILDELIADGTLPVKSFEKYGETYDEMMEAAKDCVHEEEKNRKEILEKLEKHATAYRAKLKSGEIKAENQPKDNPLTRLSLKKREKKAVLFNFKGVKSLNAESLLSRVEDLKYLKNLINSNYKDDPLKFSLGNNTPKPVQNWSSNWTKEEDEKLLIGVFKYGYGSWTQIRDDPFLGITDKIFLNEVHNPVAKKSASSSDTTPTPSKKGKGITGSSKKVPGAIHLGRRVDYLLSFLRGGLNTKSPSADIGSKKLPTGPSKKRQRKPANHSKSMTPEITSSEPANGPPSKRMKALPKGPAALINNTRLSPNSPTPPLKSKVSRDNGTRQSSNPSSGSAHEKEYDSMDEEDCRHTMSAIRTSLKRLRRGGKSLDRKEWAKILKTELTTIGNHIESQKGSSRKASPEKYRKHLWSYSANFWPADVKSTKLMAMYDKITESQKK

Sialic acid-binding Ig-like lectin 9 (Homo sapiens), sequence (Q9Y336 whole entry): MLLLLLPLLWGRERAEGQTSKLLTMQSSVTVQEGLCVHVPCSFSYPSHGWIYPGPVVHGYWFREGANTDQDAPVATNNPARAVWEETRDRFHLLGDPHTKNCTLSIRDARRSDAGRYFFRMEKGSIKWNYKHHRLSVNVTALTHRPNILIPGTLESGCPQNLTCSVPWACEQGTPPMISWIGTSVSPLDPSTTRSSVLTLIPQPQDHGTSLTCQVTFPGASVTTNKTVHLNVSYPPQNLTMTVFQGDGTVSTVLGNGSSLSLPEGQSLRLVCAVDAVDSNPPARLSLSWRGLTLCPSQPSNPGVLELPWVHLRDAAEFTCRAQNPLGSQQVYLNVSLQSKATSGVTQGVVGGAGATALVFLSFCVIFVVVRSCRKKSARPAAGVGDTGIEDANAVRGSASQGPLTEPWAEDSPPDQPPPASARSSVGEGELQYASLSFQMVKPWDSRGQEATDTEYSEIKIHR
Protein translocase subunit SecA (Escherichia coli (strain K12)), sequence (P10408 whole entry): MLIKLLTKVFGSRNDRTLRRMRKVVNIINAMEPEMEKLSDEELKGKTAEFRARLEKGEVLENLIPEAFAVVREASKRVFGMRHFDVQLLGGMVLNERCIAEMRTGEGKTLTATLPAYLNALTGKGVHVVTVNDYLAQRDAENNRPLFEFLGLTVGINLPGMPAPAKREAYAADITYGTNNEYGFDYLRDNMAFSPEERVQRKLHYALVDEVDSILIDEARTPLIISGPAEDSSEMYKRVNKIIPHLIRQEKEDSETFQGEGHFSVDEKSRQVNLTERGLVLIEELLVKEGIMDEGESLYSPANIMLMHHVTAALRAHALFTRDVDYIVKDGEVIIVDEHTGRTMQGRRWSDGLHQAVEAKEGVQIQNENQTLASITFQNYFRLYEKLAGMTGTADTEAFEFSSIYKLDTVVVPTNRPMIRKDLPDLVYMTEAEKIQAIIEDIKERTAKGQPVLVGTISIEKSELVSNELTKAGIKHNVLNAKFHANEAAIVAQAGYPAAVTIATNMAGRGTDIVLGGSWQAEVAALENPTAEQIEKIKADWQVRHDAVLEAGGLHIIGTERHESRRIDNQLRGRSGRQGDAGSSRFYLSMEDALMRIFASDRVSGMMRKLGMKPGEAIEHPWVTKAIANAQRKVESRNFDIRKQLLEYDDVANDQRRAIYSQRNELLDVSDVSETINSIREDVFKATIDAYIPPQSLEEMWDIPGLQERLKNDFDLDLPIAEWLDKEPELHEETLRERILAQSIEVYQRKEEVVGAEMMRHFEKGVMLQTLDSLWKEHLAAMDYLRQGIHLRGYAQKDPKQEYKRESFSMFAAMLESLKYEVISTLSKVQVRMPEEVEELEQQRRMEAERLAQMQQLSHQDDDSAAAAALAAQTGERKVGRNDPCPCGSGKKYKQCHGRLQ

Take `CNC(=O)NC(=O)Cn1cc(-c2ccccc2)cn1`: the Percent Effect is -4.72% in assay [1]; 6.33% in assay [2]; 12.6% in assay [3]; 5.24% in assay [4]; -5.03% in the assay on Trypanosoma cruzi; -1.07% in assay [5]. Further, the Percent Effect is 8.23% in assay [6]; 17.1% in the assay listed under Homo sapiens; 2.08% in assay [7]; 10.1% in assay [8]; -4.57% in [9].
`CN(Cc1cnn(C)c1)C(=O)NC1CCS(=O)(=O)C1` (stereo unspecified): the Percent Effect is 0.0061% in assay [1]; 4.17% in assay [2]; -12.4% in assay [3]; -0.91% in assay [4]; 5.15% in the assay on Trypanosoma cruzi; -0.442% in [5]. Moreover, the Percent Effect in assay [6] was 20.5%; in the assay filed under Homo sapiens, 6.03%; in assay [7] it was 4.21%; in assay [8], 7.69%; in [9] it was -2.71%.
On to `Cc1ccccc1CS(=O)(=O)CC(=O)NCc1ccccc1F`, for which the Percent Effect in [1] is -3.68%; in assay [2], 7.89%; in assay [3], 11.2%; in assay [4], 7.68%; in the assay with Trypanosoma cruzi, 0.292%; in assay [5], 3.55%. Besides, the Percent Effect in assay [6] is 10.6%; in the assay filed under Homo sapiens it was 31%; in assay [7], 4.25%; in [8], 13%; in assay [9], -2.75%.
Regarding `Cc1noc(CN(Cc2ccc3c(c2)OCO3)Cc2ccc(C)o2)n1`, the Percent Effect in assay [1] was -2.53%; in assay [2] it was 13.5%; in [3] it was -9.33%; in assay [4], -9.31%; in the assay with Trypanosoma cruzi it was -5.75%; in [5], 3.21%. For the same compound, the Percent Effect was 13.3% in assay [6]; 27.4% in the assay filed under Homo sapiens; 8.37% in assay [7]; 13.6% in assay [8]; -6.37% in assay [9].
As to `CC(=O)N1CCCCC1c1nc2c(c(N3CCCCC3)n1)CN(C)CC2` (stereo unspecified), the Percent Effect in assay [1] was 0.622%; in assay [2] it was -9.46%; in assay [3] it was 2.5%; in [4] it was 0.77%; in the assay on Trypanosoma cruzi, 1.38%; in assay [5], -3.48%. Moreover, the Percent Effect in assay [6] was 23.4%; in the assay filed under Homo sapiens it was 11.2%; in assay [7], 15.1%; in assay [8] it was 14.3%; in assay [9], -9.65%.
Take `Cc1nc(C)n(C2CCCN(C(=O)c3ccc4c(c3)COC4)C2)n1` (stereo unspecified): the Percent Effect was -2.83% in assay [1]; 13.5% in assay [2]; -5.96% in assay [3]; 7.05% in assay [4]; 7.15% with Trypanosoma cruzi; 2.4% in assay [5]. Further, the Percent Effect in assay [6] is -4.67%; in the assay filed under Homo sapiens, 6.78%; in [7], 2.97%; in assay [8] it was 11%; in [9], 0.576%.
For the compound `Cc1cc(CN(C)C(=O)C2CCCN(C(=O)c3ccc(Cl)cc3)C2)no1` (stereo unspecified), the Percent Effect in [1] was -4.75%; in assay [2] it was -39%; in assay [3], 3.47%; in [4], 5.71%; with Trypanosoma cruzi, -0.885%; in assay [5] it was -20.7%. The Percent Effect was 11.7% in assay [6]; 0.275% in the assay filed under Homo sapiens; 2.15% in [7]; 11.1% in assay [8]; -7.95% in assay [9].
Consider `CCCNC(=O)c1cnc(N(C)C)nc1COC`, for which the Percent Effect in assay [1] was -3.99%; in [2], 9.33%; in [3], 7.82%; in assay [4], 8.88%; with Trypanosoma cruzi, 2.75%; in [5], -2.99%. The Percent Effect in assay [6] was 8.69%; in the assay listed under Homo sapiens it was 13.2%; in assay [7], 1.06%; in assay [8] it was 10.3%; in assay [9] it was -3.99%.
`Cc1nc(CN2CCCC(NCCc3ccccc3Cl)C2)no1` (stereo unspecified): the Percent Effect in assay [1] was -4.45%; in assay [2] it was 7.59%; in assay [3], 4.77%; in assay [4], 11.6%; with Trypanosoma cruzi it was 2.36%; in assay [5] it was -1.14%. Further, the Percent Effect in assay [6] was -3.19%; in the assay filed under Homo sapiens, -4.21%; in assay [7], 5.42%; in [8], 8.86%; in [9], -0.689%.
Regarding `O=S(=O)(NCC1(O)CCOc2ccccc21)c1cccs1` (stereo unspecified), the Percent Effect in assay [1] was -8.36%; in [2] it was 0%; in assay [3] it was 3.61%; in assay [4], -4.67%; in the assay on Trypanosoma cruzi it was -3.72%; in assay [5], -0.455%. Also, the Percent Effect in assay [6] was determined as 5.86%; in the assay filed under Homo sapiens it was 8.26%; in [7], 1.07%; in [8], 5%; in assay [9] it was 0.9%.
For the compound `CC(C(=O)Nc1cccc(N2CCCCC2)c1)n1cncn1` (stereo unspecified), the Percent Effect in [1] was -7.36%; in assay [2], 13.5%; in assay [3], -9.41%; in [4], 28.7%; in the assay on Trypanosoma cruzi, 3.11%; in assay [5], -3.61%. Further, the Percent Effect was 10.3% in assay [6]; 0.641% in the assay listed under Homo sapiens; 5.42% in [7]; 23.5% in [8]; -10.9% in assay [9].
